High-throughput results deposited in PubChem BioAssay by several laboratories.
Ecoli WT expand: growth inhibitors of wild-type E. coli, primary screen, strain BW25113, expanded library, OD600; OD600 absorbance; growth inhibition, % at 100 µM; 98,000 tested, 0.15% active;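 active means growth inhibition above about 50% at one test dose, limit read from the data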;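 further: growth measured after 20 h incubation at 37 °C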
HePTP inh: inhibitors of human HePTP phosphatase, primary screen, biochemical, absorbance, leukemia target; recombinant HePTP phosphatase activity, OD absorbance; inhibition, % at 20 µM; 110,000 tested, 0.64% active; in the data active means inhibition above about 50%;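 further: plate controls were vehicle for no effect and reference inhibitor for full effect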
Target sequence (P35236 whole entry, looked up): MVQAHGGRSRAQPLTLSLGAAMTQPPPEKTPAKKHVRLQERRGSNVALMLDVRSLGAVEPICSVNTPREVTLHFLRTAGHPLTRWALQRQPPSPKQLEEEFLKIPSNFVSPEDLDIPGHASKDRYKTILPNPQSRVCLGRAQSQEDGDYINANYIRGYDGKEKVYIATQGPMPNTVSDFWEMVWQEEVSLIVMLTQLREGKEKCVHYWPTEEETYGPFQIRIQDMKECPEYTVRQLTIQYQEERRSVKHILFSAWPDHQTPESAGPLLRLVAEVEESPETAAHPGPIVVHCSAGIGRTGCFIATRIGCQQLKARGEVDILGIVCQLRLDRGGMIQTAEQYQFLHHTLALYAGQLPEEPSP
TNAP act mid DEA: human TNAP enzyme activators, primary screen, biochemical, luminescent, intermediate phosphate acceptor level. AID 813, 2007. activation factor at 20 µM. 64,000 tested, under 10 active. Alkaline phosphatase, tissue-nonspecific isozyme (Homo sapiens), P05186. purified TNAP, CDP-star luminescence, 100 mM DEA, 30 min; active compounds read high; scale: 0 levamisole-inhibited, 1 vehicle-only enzyme;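 active means activation factor of at least 2 at 20 µM, relative to controls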
PLAP act: PLAP enzyme activators, biochemical, luminescence, HTS | Alkaline phosphatase, placental type (Homo sapiens), P05187 | purified PLAP enzyme, luminescent substrate read-out; active compounds read high | activation fold at 20 µM | 96,000 tested, 1.2% active; in the data active means activation fold above about 2
* = called active by the depositor. This is a sample that favours compounds with a hit; in the whole collection about 1.3% have one here.

For Cc1ccc(NC(=O)c2cc(-c3cccs3)nc3ccccc23)cc1 the results were HePTP inh -15.
`COc1cc(C(c2c(C)[nH][nH]c2=O)c2c(C)[nH][nH]c2=O)ccc1OCc1ccc([N+](=O)[O-])cc1` gave Ecoli WT expand 6 and PLAP act 2.6*.
For Cc1cnn(C(=S)NCC2CCCO2)c1 (configuration not stated) the results were Ecoli WT expand 3, HePTP inh 4, TNAP act mid DEA 1 and PLAP act 2.1*.
For O=c1c2c(nc3cc(-c4ccc(Br)cc4)[nH]n13)CCS2 the results were HePTP inh 52*.
COc1ccc(OC)c(Nc2cc(C)nc3nc(C)nn23)c1 was read as Ecoli WT expand -4, HePTP inh 5, TNAP act mid DEA 1 and PLAP act 2*.
For COc1ccc(/C=N/NC(=O)c2cc(-c3ccc4ccccc4c3)n[nH]2)cc1O the results were HePTP inh 68*.
Screening O=C(CN1C(=O)/C(=C/c2ccccc2Cl)SC1=S)Nc1ccc(C(=O)O)cc1 returned HePTP inh 96*.
`CCn1nccc1C(=O)Nc1nccs1` gave Ecoli WT expand 5, HePTP inh 17, TNAP act mid DEA 0.8 and PLAP act 1.
CCNc1cc2oc(=O)c(CN3CCOCC3)c(C)c2cc1C was read as Ecoli WT expand 3, HePTP inh 9, TNAP act mid DEA 1.1 and PLAP act 2*.
Screening Cc1ccc(/C=N\NC(=O)C(O)(c2ccccc2)c2ccccc2)o1 returned HePTP inh 6.
For CC12CCC(c3c(C(=O)Nc4nccs4)nn(-c4ccccc4)c31)C2(C)C (configuration not stated) the results were Ecoli WT expand -7, HePTP inh 10, TNAP act mid DEA 1.1 and PLAP act 2*.
For [O-][n+]1cc(O)c(Br)c2ccccc21 the results were HePTP inh -18.
Screening Cc1cc2oc(=O)cc(CN3CCOCC3)c2cc1C returned Ecoli WT expand -2 and PLAP act 0.7.
For CCn1cc(C(=O)NCc2ccco2)c(=O)c2cc(F)c(N3CCN(C(=O)c4ccco4)CC3)cc21 the results were Ecoli WT expand 90*, HePTP inh 10, TNAP act mid DEA 0.9 and PLAP act 1.5.
`Cc1ccc(C(=O)NC(NC(=S)Nc2cc(C)ccc2C)C(Cl)(Cl)Cl)cc1` (configuration not stated) gave HePTP inh 75*.
c1ccc(-n2nnnc2SCc2cccc(CSc3nnnn3-c3ccccc3)n2)cc1 was read as HePTP inh -7.
For CCCNC(=O)c1ccc2c(c1)C1C3CCC(C3)C1C(c1ccccc1)N2 (configuration not stated) the results were Ecoli WT expand -25 and PLAP act 2.6*.
CCC(=O)Nc1nc2ccccc2n1CCN1CCOCC1 was read as Ecoli WT expand 6, HePTP inh -2, TNAP act mid DEA 0.9 and PLAP act 1.3.
`N#Cc1c(N2CCOCC2)nc(N2CCCCC2)c2c1CCN(C1CCCCC1)C2` gave Ecoli WT expand 2, HePTP inh 0, TNAP act mid DEA 0.9 and PLAP act 2*.
For C=CCN1C(=O)/C(=C\c2ccc([N+](=O)[O-])o2)C(=O)NC1=S the results were HePTP inh 103*.
CCCc1cc(=O)[nH]c(SCC)n1 was read as Ecoli WT expand 4, HePTP inh 11, TNAP act mid DEA 0.9 and PLAP act 0.9.
`COC(=O)c1c(C)oc2ccc(OC(=O)c3ccc(Cl)cc3)cc12` gave HePTP inh 8.
For OCCNCCCOc1ccc(Cl)cc1Br the results were Ecoli WT expand 17 and PLAP act 1.1.
For CCOc1cc(/C=C2\SC(=S)NC2=O)ccc1OCc1c(C)no[n+]1[O-] the results were HePTP inh 102*.
For CC(C)Nc1nc(Cl)nc(NNC(=O)C(C)Oc2ccccc2)n1 (configuration not stated) the results were Ecoli WT expand 9 and PLAP act 2.2*.
CC(C)NC(=O)CSc1nc2ccccc2[nH]1 was read as HePTP inh 2.
For CC(=O)c1ccc(Cc2cnc(N)s2)cc1 the results were Ecoli WT expand 14, HePTP inh 0, TNAP act mid DEA 0.9 and PLAP act 0.8.
Screening O=C(Nc1nc2ccc3ccccc3c2s1)c1cccc(Br)c1 returned HePTP inh 12.
O=C(C1CCN(C2CC(=O)N(Cc3ccccc3)C2=O)CC1)N1CCCCCC1 (configuration not stated) was read as Ecoli WT expand 5, HePTP inh 8, TNAP act mid DEA 0.9 and PLAP act 2*.
`COc1ccc(C(=O)NCCCN2CCCC2=O)cc1` gave Ecoli WT expand -7 and PLAP act 1.1.
For COc1ccccc1NC(=O)CSc1nc2ncccc2[nH]1 the results were Ecoli WT expand 2, HePTP inh -1, TNAP act mid DEA 0.8 and PLAP act 1.7.
Screening Cc1cc(C(=O)N/N=C2\CCCC(C)C2)n[nH]1 (configuration not stated) returned Ecoli WT expand -8 and PLAP act 1.2.
Screening Cc1c(C(=O)N(C)C)sc2nc(-c3ccccn3)[nH]c(=O)c12 returned Ecoli WT expand 3 and PLAP act 2.9*.
For CCCCOc1ccc(-c2nnc(N)s2)cc1 the results were HePTP inh -3 and TNAP act mid DEA 0.8.
For O=C(OCCCCN1C(=O)c2ccccc2C1=O)c1n[nH]c2ccccc12 the results were Ecoli WT expand 3, HePTP inh -1, TNAP act mid DEA 0.9 and PLAP act 2*.
`O=C1CSC(c2cn(-c3ccccc3)nc2-c2ccc(Cl)cc2)N1Cc1ccccc1` (configuration not stated) gave HePTP inh -13.
Cc1[nH]nc2c1C(c1ccc(OC(=O)c3ccco3)cc1)C(C#N)=C(N)O2 (configuration not stated) was read as Ecoli WT expand -2, HePTP inh -2, TNAP act mid DEA 0.8 and PLAP act 0.9.
Screening COCc1cc(=O)[nH]c(/N=C(\N)Nc2ccc(Oc3ccccc3)cc2)n1 returned Ecoli WT expand -13, HePTP inh -7, TNAP act mid DEA 1.3 and PLAP act 1.7.
Screening C=CCN1C(=O)/C(=C\c2ccc(-c3ccc([N+](=O)[O-])cc3C)o2)C(=O)NC1=S returned HePTP inh 103*.
For O=C(/C=C/c1cccc([N+](=O)[O-])c1)Nc1ccc2nn(-c3ccccc3)nc2c1 the results were HePTP inh 102*.
For CCOc1ccc(N2C(=O)CC(NCc3ccc(Cl)cc3Cl)C2=O)cc1 (configuration not stated) the results were HePTP inh 104*.
